Assay results reported in PubChem BioAssay (Tox21).
Inconclusive results are not listed. The source made the active and inactive calls. Unless noted, calls follow the shape of the dose curve; as a rule, active = well fitted curve in the direction sought with a large enough effect in the repeat runs; inconclusive = weak or mixed curves; inactive = no such curve, though single readings can be large; an effect the other way counts as inactive or inconclusive.

What was measured:
[1] = qHTS assay to identify small molecule antagonists of the retinoid acid receptor (RAR) signaling pathway - cell viability counter screen (AID 1159551); also: nearly all actives have a fitted effect of over 35% in size
In short: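 Cytotoxicity counter screen: ATP content quantified by CellTiter-Glo luminescence in C3RL4 cells treated 6 hr at 37 C with compound and retinol (1 uM final). Cells plated at 1,000/well and cultured overnight before dosing.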

[2] = qHTS assay to identify small molecule antagonists of the estrogen related receptor (ERR) signaling pathway from Tox21 library - cell viability counter screen (AID 1224834); also: nearly all actives have a fitted effect of over 30% in size; also: potency is read from the fitted curve at half-maximal effect
In short: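 CellTiter-Fluor fluorescence, read after 30 min at 37 C, measures viability of ERR cells. Cells plated at 2,000/well and incubated 6 h before pin-tool compound addition, then exposed 17.5 hours at 37 C.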

[3] = molecular target: Luciferin 4-monooxygenase (Photinus pyralis) (UniProt P08659); assay: qHTS assay to identify small molecule inhibitors of firefly luciferase (AID 1224835); also: series mostly up to about 120 µM; nearly all actives have a fitted effect of over 25% in size
In short: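 Biochemical qHTS: compounds run as interplate titrations against purified firefly enzyme, with D-luciferin and ATP each at its KM concentration. Light output recorded by CCD imaging.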

[4] = qHTS assay to identify small molecule agonists of the constitutive androstane receptor (CAR) signaling pathway - cell viability counter screen (AID 1224836); also: series mostly up to about 92 µM; nearly all actives have a fitted effect of over 45% in size
In short: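 Multiplexed viability check: HepG2-CYP2B6-hCAR cells, 15-point compound dosing, 0.75 uM PK11195 final, 23 h at 37 C, CellTiter-Fluor fluorescence.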

[5] = qHTS assay to identify small molecule antagonists of the constitutive androstane receptor (CAR) signaling pathway - cell viability counter screen (AID 1224837); also: series mostly up to about 92 µM; nearly all actives have a fitted effect of over 45% in size
In short: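 Cytotoxicity counter-screen: CellTiter-Fluor fluorescence after 23 h compound exposure (15-point qHTS) in double-stable HepG2-CYP2B6-hCAR cells, with 50 nM CITCO added.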

[6] = molecular target: Nuclear receptor subfamily 1 group I member 3 (Homo sapiens) (UniProt Q14994); assay: qHTS assay to identify small molecule agonists of the constitutive androstane receptor (CAR) signaling pathway (AID 1224839); also: nearly all actives have a fitted effect of over 15% in size; also: potency is read from the fitted curve at half-maximal effect
In short: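 Using human hepatoma HepG2 cells engineered with hCAR and a CYP2B6-2.2kb reporter, 15-concentration compound series were incubated 24 h alongside PK11195 at 0.75 uM final, with luminescence quantified afterwards.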

[7] = qHTS assay to identify small molecule antagonists of the estrogen related receptor signaling pathway with the pleiotropic PPARgamma coactivator (PGC) from Tox21 10K library - cell viability counter screen (AID 1224840; active = well fitted cell-killing curve with a large enough effect in the repeat runs, not every such curve was filed as active; also: nearly all actives have a fitted effect of over 40% in size)
In short: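 Counter-screen for cytotoxicity: after 17.5 h compound exposure at 37 C, CellTiter-Fluor reagent added to PGC/ERR cells for 30 min and fluorescence read. Cells were seeded at 2,000 per well 6 h before dosing.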

[8] = qHTS assay to identify small molecule antagonists of the estrogen related receptor signaling pathway with the pleiotropic PPARgamma coactivator (PGC) from Tox21 10K library (AID 1224841; call rule not given here; also: actives are mostly falling curves and most rising ones were filed inactive; nearly all actives have a fitted effect of over 50% in size; also: potency is read from the fitted curve at half-maximal effect)
In short: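 Luminescence (One-Glo, 30 min at room temperature) after 18 h compound treatment at 37 C of PGC/ERR reporter cells plated at 2,000 cells/well and settled 6 h beforehand.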

[9] = qHTS assay to identify small molecule agonists of the estrogen related receptor signaling pathway with the pleiotropic PPARgamma coactivator (PGC) from Tox21 10K library (AID 1224842); also: nearly all actives have a fitted effect of over 15% in size
In short: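 PGC/ERR reporter cell line, 2,000 cells per well, incubated 6 h at 37 C before 23 nL compound in DMSO was added. After 18 h at 37 C, One-Glo luminescence read following 30 min at room temperature.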

[10] = molecular target: Nuclear receptor subfamily 1 group I member 3 (Homo sapiens) (UniProt Q14994); assay: qHTS assay to identify small molecule antagonists of the constitutive androstane receptor (CAR) signaling pathway (AID 1224838);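 also: HepG2 cells stably expressing hCAR with CYP2B6 luciferase reporter stimulated by CITCO; nearly all actives have a fitted effect of over 40% in size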
In short: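 Antagonism measured as luciferase signal (ONE-Glo, 30 min, room temperature) in CAR-stimulated cells: HepG2-CYP2B6-hCAR double-stable line exposed 24 hr at 37 C to compound in a 15-point series plus 50 nM CITCO.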

[11] = qHTS assay to identify small molecule agonists of the hypoxia (HIF-1) signaling pathway - cell viability counter screen (AID 1224844; calls by dose curve; also: nearly all actives have a fitted effect of over 50% in size; also: potency is read from the fitted curve at half-maximal effect)
In short: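 Cytotoxicity measured by CellTiter-Glo ATP luminescence in the wells also read for beta-lactamase signal. Cells were HRE-bla ME-180 (2,000/well, 0.5% dialyzed FBS), exposed to compounds for 17 h at 37C.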

[12] = qHTS assay to identify small molecule antagonists of the estrogen related receptor (ERR) signaling pathway - cell viability counter screen (AID 1224818);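 also: series mostly up to about 46 µM; viability measured after 17.5 h of compound exposure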
In short: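 Cytotoxicity counter screen: fluorescence from CellTiter-Fluor, added after 17.5 h compound exposure at 37 C and read 30 min later. ERR cell line seeded at 2,000 cells/well, preincubated 6 h before dosing.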

[13] = qHTS assay to identify small molecule agonists of the estrogen related receptor (ERR) signaling pathway (AID 1224820)
In short: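 After 6 h plating (2,000 cells/well) and 18 h compound treatment at 37 C, ERR cells were lysed with One-Glo and luminescence read after 30 min at room temperature.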

[14] = qHTS assay to identify small molecule antagonists of the estrogen related receptor signaling pathway with the pleiotropic PPARgamma coactivator (PGC) cell viability counter screen (AID 1224822; also: series mostly up to about 46 µM)
In short: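 Viability counter-screen read by fluorescence intensity after 30 min with CellTiter-Fluor at 37 C; PGC/ERR reporter cells were exposed to compounds for 17.5 h at 37 C following a 6 h preincubation.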

[15] = qHTS assay to identify small molecule agonists of the estrogen related receptor signaling pathway with the pleiotropic PPARgamma coactivator (PGC) (AID 1224823)
In short: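 Luminescence from One-Glo reagent (30 min, room temperature) was read after 18 h compound treatment at 37 C of PGC/ERR cells plated 6 h beforehand; compounds delivered in DMSO by pin tool.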

[16] = qHTS assay to identify small molecule agonists of the retinoic acid receptor (RAR) signaling pathway (AID 1159553)
In short: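 Luminescence was measured 30 min after luciferase reagent addition at room temperature. Before that, C3RL4 reporter cells (1,000 per well, plated overnight) were treated with compound for 6 hr at 37 C and 5% CO2.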

[17] = molecular target: Thyrotropin receptor (Homo sapiens) (UniProt P16473); assay: qHTS assay to identify small molecule agonists of the thyroid stimulating hormone receptor (TSHR) signaling pathway (AID 1224843; calls by dose curve; also: nearly all actives have a fitted effect of over 45% in size)
In short: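 Agonist-mode screen: TSHR HEK293 cells received test chemicals for half an hour at room temperature, then HTRF cAMP detection reagents for one hour prior to fluorescence measurement. Each chemical ran as a 15-concentration series, triplicated.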

[18] = qHTS assay to identify small molecule antagonists of the estrogen related receptor (ERR) signaling pathway (AID 1224819; also: series mostly up to about 46 µM; nearly all actives have a fitted effect of over 50% in size)
In short: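 LOPAC library screened for antagonism as reduced One-Glo luminescence in ERR reporter cells (2,000/well). Compounds were added after 6 h pre-incubation and left 18 h at 37C; reading followed a 30 min room-temperature reagent step.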

[19] = tested on: estrogen-related receptor alpha (ERRalpha) with PGC-1alpha coactivator, human; assay: qHTS assay to identify small molecule antagonists of the estrogen related receptor signaling pathway with the pleiotropic PPARgamma coactivator (PGC) (AID 1224821; calls by dose curve;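 also: series mostly up to about 46 µM; lower luminescence signal means antagonism of PGC/ERR signalling; nearly all actives have a fitted effect of over 50% in size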)
In short: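 Luminescence from One-Glo luciferase reagent (30 min, room temperature) measured after 18 h compound treatment at 37 °C. Cells carry the PGC/ERR reporter and were seeded 6 h prior to dosing.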

Measured: Potency

Sequence of Thyrotropin receptor (Homo sapiens) (P16473 whole entry, looked up): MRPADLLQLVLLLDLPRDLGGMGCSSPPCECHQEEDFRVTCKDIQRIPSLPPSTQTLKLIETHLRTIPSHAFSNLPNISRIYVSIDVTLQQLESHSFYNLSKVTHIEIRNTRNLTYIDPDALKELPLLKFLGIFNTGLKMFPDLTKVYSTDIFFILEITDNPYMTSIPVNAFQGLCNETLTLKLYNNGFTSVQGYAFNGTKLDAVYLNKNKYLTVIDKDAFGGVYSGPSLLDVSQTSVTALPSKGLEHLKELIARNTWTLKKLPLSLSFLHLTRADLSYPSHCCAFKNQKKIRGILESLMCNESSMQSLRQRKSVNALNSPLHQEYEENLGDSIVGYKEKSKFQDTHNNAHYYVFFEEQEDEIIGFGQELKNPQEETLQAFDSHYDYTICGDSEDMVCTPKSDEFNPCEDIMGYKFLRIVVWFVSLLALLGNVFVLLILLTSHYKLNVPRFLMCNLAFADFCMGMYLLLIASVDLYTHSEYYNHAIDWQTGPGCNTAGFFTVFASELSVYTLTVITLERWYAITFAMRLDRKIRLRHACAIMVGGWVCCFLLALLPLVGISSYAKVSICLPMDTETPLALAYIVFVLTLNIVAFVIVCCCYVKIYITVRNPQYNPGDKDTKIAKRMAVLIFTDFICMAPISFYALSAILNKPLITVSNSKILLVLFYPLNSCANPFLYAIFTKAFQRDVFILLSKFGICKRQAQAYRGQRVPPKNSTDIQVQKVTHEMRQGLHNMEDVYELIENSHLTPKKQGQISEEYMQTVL
Sequence of Luciferin 4-monooxygenase (Photinus pyralis) (P08659 whole entry, looked up): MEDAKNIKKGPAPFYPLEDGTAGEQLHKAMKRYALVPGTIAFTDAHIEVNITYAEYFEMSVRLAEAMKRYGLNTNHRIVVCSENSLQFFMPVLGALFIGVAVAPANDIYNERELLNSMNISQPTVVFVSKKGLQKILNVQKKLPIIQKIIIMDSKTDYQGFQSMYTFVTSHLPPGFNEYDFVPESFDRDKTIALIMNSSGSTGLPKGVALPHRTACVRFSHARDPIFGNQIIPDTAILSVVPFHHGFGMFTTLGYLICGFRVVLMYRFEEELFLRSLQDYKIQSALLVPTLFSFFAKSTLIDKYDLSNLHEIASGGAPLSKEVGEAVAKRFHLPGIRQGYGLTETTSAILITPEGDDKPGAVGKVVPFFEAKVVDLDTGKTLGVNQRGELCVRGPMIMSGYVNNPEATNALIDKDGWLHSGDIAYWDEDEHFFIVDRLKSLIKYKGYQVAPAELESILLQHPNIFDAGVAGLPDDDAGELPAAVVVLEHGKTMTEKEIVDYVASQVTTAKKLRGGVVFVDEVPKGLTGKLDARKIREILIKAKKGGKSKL
Sequence of Nuclear receptor subfamily 1 group I member 3 (Homo sapiens) (Q14994 whole entry, looked up): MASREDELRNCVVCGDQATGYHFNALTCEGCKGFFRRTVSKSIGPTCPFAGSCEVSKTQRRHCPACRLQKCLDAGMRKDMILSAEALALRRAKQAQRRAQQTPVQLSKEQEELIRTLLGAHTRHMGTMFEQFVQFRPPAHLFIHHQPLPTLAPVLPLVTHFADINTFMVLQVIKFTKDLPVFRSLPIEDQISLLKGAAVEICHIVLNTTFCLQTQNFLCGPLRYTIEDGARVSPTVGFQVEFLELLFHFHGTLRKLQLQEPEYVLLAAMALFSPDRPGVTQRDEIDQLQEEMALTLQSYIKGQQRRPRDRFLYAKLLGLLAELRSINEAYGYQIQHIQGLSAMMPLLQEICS

C1CCC2CCCCC2C1 (stereo unspecified)
inactive: [1] | [2] | [3] | [4] | [5] | [6] | [7] | [8] | [9]

CC(=O)c1cc(C(C)(C)C)cc2c1CCC2(C)C
inactive: [1] | [2] | [3] | [4] | [5] | [10] | [7] | [8] | [11]

O=S(=O)(c1ccc(Cl)cc1)c1ccc(Cl)cc1
active: [6] 49.2 µM
not listed: [2] | [8] | [16] | [17] | [18] | [19]
inactive: all other assays above

C[C@]12Cc3nonc3C[C@@H]1CC[C@@H]1[C@@H]2CC[C@@]2(C)[C@H]1CC[C@]2(C)O
inactive: [1] | [16] | [3] | [4] | [5] | [9] | [17]
active: [2] 29.8 µM | [11] 26.8 µM

CCOc1cc(C(C)(C)C)ccc1C1COC(c2c(F)cccc2F)=N1 (stereo unspecified)
active: [6] 18.6 µM
inactive: [1] | [16] | [2] | [3] | [4] | [5] | [10] | [9]

Cc1cc(Cl)ccc1O[C@H](C)C(=O)O
inactive: [1] | [2] | [3] | [4] | [5] | [6] | [7] | [11]

CS(=O)(=O)c1ccc(C(=O)C2C(=O)CCCC2=O)c([N+](=O)[O-])c1
active: [8] 31.2 µM
not listed: [5] | [7] | [11] | [16] | [17]
inactive: all other assays above

C=CC(=O)N(C)C
active: [8] 27.3 µM
inactive: [1] | [2] | [3] | [4] | [5] | [7] | [17]

CC(C)(O)c1cnn2c(-c3ccc(F)c(-c4c(F)cccc4C#N)c3)cnc2n1
active: [11] 54.9 µM
inactive: [1] | [16] | [3] | [4] | [5] | [10] | [6] | [7] | [9] | [17]

CCC(C)c1cc(C(C)(C)C)cc(-n2nc3ccccc3n2)c1O (stereo unspecified)
inactive: [1] | [2] | [3] | [4] | [5] | [7] | [8] | [9]
active: [11] 19 µM

CN(C)[C@@H]1C(=O)C(C(N)=O)=C(O)[C@@]2(O)C(=O)C3=C(O)c4c(O)ccc(Cl)c4[C@@](C)(O)[C@H]3C[C@@H]12
inactive: [1] | [16] | [3] | [7] | [17] | [11]

COC(=O)N(C(=O)N1CO[C@@]2(C(=O)OC)Cc3cc(Cl)ccc3C2=N1)c1ccc(OC(F)(F)F)cc1
inactive: [1] | [16] | [2] | [3] | [4] | [5] | [7] | [9] | [11]

O=C/C(Cl)=C(/Cl)C(=O)O
inactive: [1] | [2] | [3] | [4] | [5] | [6] | [7] | [8] | [9] | [17]

O=c1c(C2CC(c3ccc(-c4ccc(Br)cc4)cc3)Cc3ccccc32)c(O)sc2ccccc12 (stereo unspecified)
active: [8] 11.9 µM | [11] 15.1 µM
not listed: [2] | [12] | [13] | [14] | [15] | [18] | [19]
inactive: all other assays above

CC(C)CC(C)N (stereo unspecified)
inactive: [1] | [2] | [3] | [4] | [5] | [7] | [8] | [9] | [17] | [11]

N#Cc1ccccc1N
inactive: [1] | [2] | [3] | [4] | [5] | [10] | [6] | [7] | [17] | [11]
